Several values for one entry are separate records, joined by “and”; a condition that tells them apart may be missing. Equal entries are not always repeated. Screen size: about 5,500 compounds; about 2,000 (36%) were called active. About 18% were inconclusive and are not listed. Cut-off read from the data, not from the text of the source: active = normalized growth mostly below about 0.91 (no sharp cut-off); inconclusive = no clear call, values can overlap the other calls; inactive = mostly above about 0.92. The list shows a part of the results.
Assay: chemical genetic growth profiling, strain panel (AID 1159580);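 note: tested at 20 µM; growth read once vehicle control cultures reached saturation at 30 °C; 1 = growth at the plate median or of vehicle wells; lower values mean less growth of the strain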
Conditions: S. cerevisiae deletion strains, growth OD

Measured: normalized growth

COc1cc2c(cc1OC)C(=O)OC2
inactive: locus YAL013W, strain DEP1, hits give low values 1 | locus YAL021C, strain ccr4, hits give low values 0.998 | locus YAL026C, strain drs2, hits give low values 1.01 | locus YAL030W, strain snc1, hits give low values 0.981 | locus YBL061C, strain skt5, hits give low values 0.988 | locus YBR009C, strain hhf1, hits give low values 0.992 | locus YBR021W, strain FUR4, hits give low values 0.999 | locus YBR023C, strain chs3, hits give low values 0.993 | locus YBR171W, strain sec66, hits give low values 0.998 | locus YBR229C, strain ROT2, hits give low values 1.01 | locus YBR231C, strain swc5, hits give low values 0.98 | locus YBR279W, strain paf1, hits give low values 0.997 | locus YCL011C, strain gbp2, hits give low values 0.99 | locus YCL016C, strain dcc1, hits give low values 0.987 | locus YCL029C, strain bik1, hits give low values 1.01 | locus YCL061C, strain MRC1, hits give low values 0.999 | locus YCL069W, strain vba3, hits give low values 1 | locus YCR088W, strain abp1, hits give low values 0.994 | locus YDL005C, strain med2, hits give low values 0.988 | locus YDL035C, strain GPR1, hits give low values 1.02 | locus YDL040C, strain nat1, hits give low values 0.985 | locus YDL074C, strain BRE1, hits give low values 0.985 | locus YDL101C, strain DUN1, hits give low values 1.01 | locus YDL134C, strain PPH21, hits give low values 0.999 | locus YDL185W, strain tfp1, hits give low values 1.01 | locus YDL192W, strain arf1, hits give low values 1 | locus YDR001C, strain nth1, hits give low values 1.01 | locus YDR069C, strain doa4, hits give low values 0.994 | locus YDR101C, strain arx1, hits give low values 0.994 | locus YDR137W, strain rgp1, hits give low values 0.967 | locus YDR150W, strain NUM1, hits give low values 1 | locus YDR159W, strain sac3, hits give low values 1.01 | locus YDR162C, strain NBP2, hits give low values 0.985 | locus YDR195W, strain ref2 1 | locus YDR297W, strain sur2, hits give low values 0.998 | locus YDR318W, strain mcm21, hits give low values 1.02 | locus YDR334W, strain swr1, hits give low values 0.976 | locus YDR335W, strain msn5, hits give low values 1 | locus YDR388W, hits give low values 1.01 | locus YDR392W, strain spt3, hits give low values 0.997 | locus YDR502C, strain sam2, hits give low values 0.983 | locus YEL003W, strain gim4, hits give low values 0.999 | locus YEL037C, strain rad23, hits give low values 0.994 | locus YEL061C, strain CIN8 (second series), hits give low values 1.01 | locus YEL061C, strain CIN8, hits give low values 1 | locus YER015W, strain faa2, hits give low values 0.988 | locus YER016W, strain bim1, hits give low values 0.999 | locus YER110C, hits give low values 1.01 | locus YER111C, strain swi4, hits give low values 0.996 | locus YER155C, strain BEM2 (second series), hits give low values 0.992 | locus YER155C, strain BEM2, hits give low values 1.01 | locus YER167W, strain BCK2, hits give low values 1.03 | locus YFR010W, strain ubp6, hits give low values 0.989 | locus YGL078C, strain dbp3, hits give low values 0.984 | locus YGL086W, strain mad1, hits give low values 1.03 | locus YGL167C, strain pmr1, hits give low values 0.984 | locus YGL173C, strain kem1, hits give low values 0.983 | locus YGL227W, strain vid30, hits give low values 0.998 | locus YGL240W, strain doc1, hits give low values 1.03 | locus YGL248W, strain PDE1, hits give low values 1.01 | locus YGL253W, strain hxk2, hits give low values 0.993 | locus YGR078C, strain PAC10, hits give low values 0.987 | locus YGR135W, strain pre9, hits give low values 0.961 | locus YGR229C, strain SMI1, hits give low values 0.999 | locus YGR252W, strain gcn5, hits give low values 1.06 | locus YHR013C, strain ard1, hits give low values 0.988 | locus YHR027C, strain rpn1, hits give low values 1 | locus YHR030C, strain SLT2, hits give low values 1.01 and 0.973 | locus YHR079C, strain IRE1 (second series), hits give low values 1.01 | locus YHR079C, strain IRE1, hits give low values 0.984 | locus YHR094C, strain hxt1, hits give low values 0.999 | locus YHR129C, strain ARP1, hits give low values 1.01 | locus YHR142W, strain chs7, hits give low values 0.972 | locus YHR200W, strain rpn10, hits give low values 1 | locus YIL066C, strain RNR3, hits give low values 1.02 | locus YIL073C, strain SPO22, hits give low values 1.06 | locus YIL125W, strain kgd1, hits give low values 0.99 | locus YIR030C, strain dcg1, hits give low values 0.999 | locus YJL092W, strain hpr5, hits give low values 0.999 | locus YJL095W, strain BCK1 (second series), hits give low values 0.991 | locus YJL095W, strain BCK1, hits give low values 0.996 and 0.98 | locus YJL115W, strain asf1, hits give low values 1 | locus YJL129C, strain trk1, hits give low values 1.03 | locus YJL134W, strain LCB3, hits give low values 1 | locus YJL154C, strain vps35, hits give low values 0.988 | locus YJL164C, strain tpk1, hits give low values 0.996 | locus YJL166W, strain qcr8, hits give low values 0.981 | locus YJL168C, strain set2, hits give low values 1.01 | locus YJL187C, strain SWE1 (second series), hits give low values 1 | locus YJR043C, strain POL32, hits give low values 1.03 | locus YJR066W, strain TOR1, hits give low values 0.977
